Calls of active or inactive are those of the source.
Columns and labels:
[1] = test system: Human papillomavirus type 1a protein E7 (residues 44-93); test: HPV1a E7 fragment binders on microarrays, primary screen, biochemical, small-molecule microarray, residues 44-93, 635 nm fluorescence (AID 1108); conditions: small-molecule microarray binding, fluorescence 635 nm; higher = more signal;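 note: E7 fragment applied at 1 µg/mL in TBST for 1 h at 4 C; score combines spot fluorescence with its signal to noise ratio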
[2] = modulators of HCV replicon luciferase signal, primary screen, HCV replication inhibitor project, Huh7 cells, luciferase reporter (AID 1109); conditions: 48 h, higher = more signal;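 note: huh7 hepatoma cells harbouring a luciferase neomycin HCV replicon reporter; luciferase luminescence as measure of HCV replicon replication; test concentration not given here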
[3] = molecular target: Left-right determination factor 2 (Homo sapiens) (UniProt O00292); test: LEFTY2 binders on small-molecule microarrays, primary screen, biochemical, small-molecule microarray, 635 nm fluorescence scan (AID 1110); conditions: LEFTY2 binding, higher = more signal
Sequence of Left-right determination factor 2 (Homo sapiens) (O00292 whole entry, looked up): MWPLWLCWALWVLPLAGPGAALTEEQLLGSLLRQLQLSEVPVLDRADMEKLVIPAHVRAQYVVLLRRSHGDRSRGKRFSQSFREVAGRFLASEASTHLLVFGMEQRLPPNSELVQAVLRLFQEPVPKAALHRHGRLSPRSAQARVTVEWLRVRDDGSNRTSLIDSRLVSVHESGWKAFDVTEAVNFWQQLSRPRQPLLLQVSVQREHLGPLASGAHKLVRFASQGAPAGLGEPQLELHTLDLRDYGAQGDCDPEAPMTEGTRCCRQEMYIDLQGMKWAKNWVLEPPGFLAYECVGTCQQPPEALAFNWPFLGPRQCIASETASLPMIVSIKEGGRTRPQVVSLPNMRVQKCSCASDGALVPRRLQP

[4] = molecular target: Calmodulin-1 (Homo sapiens) (UniProt P0DP23); test: CALM1 binders on microarrays, EGTA buffer, profiling panel, biochemical, small-molecule microarray, Cy5-labelled CALM1 (AID 1111); conditions: Cy5-CALM1 binding fluorescence, higher = more signal;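 note: labelled calmodulin applied in Tris saline Tween buffer holding calcium plus EGTA and DTT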
[5] = molecular target: Calmodulin-1 (Homo sapiens) (UniProt P0DP23); test: calcium-bound CALM1 binders on microarrays, profiling panel, artefact control for SMM control-protein annotation, biochemical, small-molecule microarray, Cy5-labelled CALM1, plus calcium (AID 1112); conditions: Cy5-CALM1 binding fluorescence, higher = more signal;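 note: score merges spot fluorescence with signal to noise from triplicate slides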
[6] = small-molecule microarray binders of probe aWnt5a, primary screen, biochemical, biotinylated probe, 635/667 nm fluorescence (AID 1113); conditions: higher = more signal;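 note: score merges 667 nm fluorescence intensity with signal-to-noise per printed feature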
[7] = small-molecule microarray binders of probe aShh, primary screen, biochemical, biotinylated probe, 635/667 nm fluorescence (AID 1114); conditions: higher = more signal;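 note: probe is biotin-labelled aShh protein from a stem cell growth factor screen; measures binding of labelled protein to compounds printed on the slide; score merges feature fluorescence at 667 nm with signal-to-noise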
[8] = small-molecule microarray binders of probe aNog, primary screen, biochemical, biotinylated probe, 635/667 nm fluorescence (AID 1115); conditions: higher = more signal;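 note: probe is biotinylated aNog protein used at 0.15 µg/mL for 1 h at 4 C; z-score combines 667 nm fluorescence of each spot with its signal to noise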
[9] = molecular target: Torsin-1A-interacting protein 1 (Homo sapiens) (UniProt Q5JTV8); test: LAP1 binders from COS7 cell lysate, primary screen, small-molecule microarray, 635/667 nm fluorescence (AID 1116); conditions: COS7-hLAP1 lysate binding, 635 nm fluorescence, higher = more signal
Sequence of Torsin-1A-interacting protein 1 (Homo sapiens) (Q5JTV8 whole entry, looked up): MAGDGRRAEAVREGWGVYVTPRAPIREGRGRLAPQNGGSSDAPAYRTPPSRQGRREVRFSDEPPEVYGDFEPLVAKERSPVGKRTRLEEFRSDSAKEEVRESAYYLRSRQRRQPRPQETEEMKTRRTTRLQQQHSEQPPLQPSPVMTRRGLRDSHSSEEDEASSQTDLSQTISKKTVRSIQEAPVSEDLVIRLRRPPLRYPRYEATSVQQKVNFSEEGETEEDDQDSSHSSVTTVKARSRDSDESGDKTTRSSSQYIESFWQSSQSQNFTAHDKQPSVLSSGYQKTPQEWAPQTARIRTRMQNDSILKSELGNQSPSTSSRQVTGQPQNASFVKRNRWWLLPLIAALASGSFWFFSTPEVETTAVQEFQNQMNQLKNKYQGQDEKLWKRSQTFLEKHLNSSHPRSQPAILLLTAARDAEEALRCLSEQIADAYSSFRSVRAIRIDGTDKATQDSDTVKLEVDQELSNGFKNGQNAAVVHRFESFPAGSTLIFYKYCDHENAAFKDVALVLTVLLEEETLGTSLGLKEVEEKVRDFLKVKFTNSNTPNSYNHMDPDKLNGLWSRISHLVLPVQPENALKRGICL

[10] = molecular target: Alpha-bungarotoxin (Bungarus multicinctus) (UniProt P60615); test: alpha-bungarotoxin binders on microarray, profiling panel, artefact control for SMM control protein annotation, biochemical, small-molecule microarray, Alexa647 label, 635/667 nm fluorescence (AID 1117); conditions: alpha-BTX-A647 binding fluorescence, higher = more signal
Sequence of Alpha-bungarotoxin (Bungarus multicinctus) (P60615 whole entry, looked up): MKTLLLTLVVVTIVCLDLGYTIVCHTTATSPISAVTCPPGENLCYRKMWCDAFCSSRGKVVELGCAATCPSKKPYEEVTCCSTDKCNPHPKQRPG

Albumin (Bos taurus) = Albumin (Bos taurus) (UniProt P02769); test: bovine serum albumin binders on microarray, profiling panel, artefact control for SMM control protein annotation, biochemical, small-molecule microarray, Alexa647 label, 635/667 nm fluorescence (AID 1118); conditions: BSA-A647 binding, fluorescence 635 nm, higher = more signal;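 note: score merges 667 nm emission intensity and signal-to-noise per printed compound spot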
Sequence of Albumin (Bos taurus) (P02769 whole entry, looked up): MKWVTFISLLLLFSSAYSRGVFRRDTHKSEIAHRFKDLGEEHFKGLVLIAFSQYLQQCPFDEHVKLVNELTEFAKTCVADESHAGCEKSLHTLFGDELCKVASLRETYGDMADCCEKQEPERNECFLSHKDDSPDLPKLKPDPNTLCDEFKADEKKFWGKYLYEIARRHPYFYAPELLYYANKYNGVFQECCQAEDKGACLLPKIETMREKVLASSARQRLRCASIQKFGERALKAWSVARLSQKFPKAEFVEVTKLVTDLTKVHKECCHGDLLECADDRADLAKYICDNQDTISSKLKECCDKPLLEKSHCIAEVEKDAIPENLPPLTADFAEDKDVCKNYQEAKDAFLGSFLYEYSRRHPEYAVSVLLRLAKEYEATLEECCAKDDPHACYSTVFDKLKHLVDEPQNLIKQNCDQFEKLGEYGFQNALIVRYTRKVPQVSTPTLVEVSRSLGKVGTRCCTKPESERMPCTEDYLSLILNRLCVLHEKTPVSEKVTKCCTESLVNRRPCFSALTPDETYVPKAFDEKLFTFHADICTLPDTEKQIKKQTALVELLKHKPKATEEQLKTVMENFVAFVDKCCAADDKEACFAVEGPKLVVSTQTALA

[11] = small-molecule microarray binders of probe aXIP, primary screen, biochemical, NeuroSMM set, 635/667 nm fluorescence (AID 1119); conditions: higher = more signal, called active from +8 up or from −8 down;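 note: probe is the protein aXip251-270 applied at 1 µg/mL to compound-printed slides; binding of probe to printed compounds measured as 667 nm fluorescence plus signal to noise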
[12] = small-molecule binders of probe aNOTCH3, primary screen, biochemical, small-molecule microarray, 635/667 nm fluorescence (AID 1120); conditions: higher = more signal;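 note: probe is a biotin-tagged antibody raised against NOTCH3 rather than NOTCH3 protein; score merges spot fluorescence near 667 nm with spot signal to noise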
[13] = small-molecule binders of probe aNOTCH2, primary screen, biochemical, small-molecule microarray, 635/667 nm fluorescence (AID 1121); conditions: higher = more signal;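 note: score merges feature fluorescence read at 667 nm with its signal to noise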
[14] = molecular target: Carbonic anhydrase 2 (Homo sapiens) (UniProt P00918); test: CAII small-molecule binders, profiling panel, biochemical, small-molecule microarray, Alexa647-labelled CAII (AID 1122); conditions: CAII-A647 binding fluorescence, higher = more signal
[15] = COS7 lysate on small-molecule microarray, probe aHis, 635 nm (AID 1123); conditions: COS7 cell lysate, fluorescence, higher = more signal;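 note: z-score combines 667nm fluorescence intensity with signal-to-noise per printed compound spot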
[16] = compound binding in COS7 lysate, probe aLAP1, primary screen, cell lysate, small-molecule microarray (AID 1124); conditions: probe aLAP1, fluorescence, higher = more signal;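 note: lysate comes from COS7 cells expressing LAP1 and is applied at 0.3 µg/mL; score merges spot fluorescence near 667 nm with signal-to-noise over triplicate slides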
Sam68 (KHDRBS1) = test: Sam68 small-molecule binders, primary screen, biochemical, small-molecule microarray, 635 nm fluorescence (AID 1125); conditions: small-molecule microarray binding, higher = more signal;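 note: score merges 667 nm channel intensity with signal to noise over triplicate slides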
[17] = test system: Chordin-like protein 2 (CHRDL2); test: CHRDL2 small-molecule binders, primary screen, biochemical, small-molecule microarray, 635 nm fluorescence (AID 1126); conditions: small-molecule microarray binding, fluorescence 635 nm; higher = more signal;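 note: printed compound slides probed with Chrdl2 protein at 4 µg/mL for 1 h at 4 C; score merges 667 nm emission intensity with signal to noise over three replicate slides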
[18] = molecular target: Concanavalin-A (Canavalia ensiformis) (UniProt P02866); test: ConA small-molecule binders, primary screen, artefact control for SMM control protein annotation, biochemical, small-molecule microarray, Alexa647 label, 635 nm (AID 1127); conditions: ConA-A647 binding fluorescence, higher = more signal;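 note: z combines 667 nm emission intensity with signal-to-noise across three replicate slides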
Sequence of Concanavalin-A (Canavalia ensiformis) (P02866 whole entry, looked up): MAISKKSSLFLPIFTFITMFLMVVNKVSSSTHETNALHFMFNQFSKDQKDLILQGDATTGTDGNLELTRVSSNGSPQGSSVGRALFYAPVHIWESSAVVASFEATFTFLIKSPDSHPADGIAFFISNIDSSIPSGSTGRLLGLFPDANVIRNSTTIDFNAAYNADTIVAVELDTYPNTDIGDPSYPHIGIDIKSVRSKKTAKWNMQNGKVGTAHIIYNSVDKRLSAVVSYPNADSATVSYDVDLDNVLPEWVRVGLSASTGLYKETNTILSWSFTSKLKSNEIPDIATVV

SMILES	composite z-score [1]	z-score [2]	composite z-score [3]	composite z-score [4]	composite z-score [5]	composite z-score [6]	composite z-score [7]	composite z-score [8]	composite z-score [9]	composite z-score [10]	composite z-score (Albumin (Bos taurus))	composite Z-score [11]	composite z-score [12]	composite z-score [13]	composite z-score [14]	composite z-score [15]	composite z-score [16]	composite z-score (Sam68 (KHDRBS1))	composite z-score [17]	composite z-score [18]
CC(C)Cc1ccc(CN2CC[C@@H](NC(=O)Nc3ccccc3)C2)cc1	-0.709	-4.9	0.463	-0.433	0.0615	-0.0202	-0.221	-0.164	-0.311	0.166	0.476	-0.119 (inactive)	-0.133	-0.0974	0.119	-0.104	0.397	-0.0489	0.214	-0.0211
CC1=C([C@H](O)CCc2ccccc2)[C@H](CO)[C@@H]2C(=O)N(C)C(=O)[C@@H]2C1	0.305	-0.581	0.392	0.489	-0.905	-0.197	-0.262	-0.416	0.185	0.224	0.361	-0.297 (inactive)	0.0313	0.0592	0.125	0.58	0.244	0.535	0.557	0.476
CCC(CC)C(O)C1C=CC2C(=O)N(c3ccccc3)C(=O)C2N1Nc1ccc(C(C)C)cc1 (stereo not given)	1.28	-0.652	-0.0146	1.04	0.419	-0.0643	0.698	0.967	1.23	1.27	0.682	0.15 (inactive)	0.213	0.197	0.691	2.24	0.359	1.3	-0.0149	0.922
N#Cc1ccc(NN2C(C(O)c3ccc(F)cc3)C=CC3C(=O)N(c4ccccc4)C(=O)C32)cc1 (stereo not given)	0.771	-0.41	-0.81	2.39	1.04	0.0334	-0.0578	1.83	2.24	1.05	0.824	0.383 (inactive)	-0.16	-0.138	0.318	2.59	0.905	-0.306	-1.55	0.536
COCCOC(=O)N1C(=O)[C@@]2(c3ccccc31)[C@H](C(=O)N1CCN(c3ncccn3)CC1)[C@H]1C(=O)O[C@H](c3ccccc3)[C@H](c3ccccc3)N1[C@@H]2c1ccc(O)cc1	0.97	-1.57	0.256	0.949	0.166	-0.0735	0.191	0.893	0.482	1.72	0.303	-0.197 (inactive)	-0.273	-0.237	0.597	1.15	0.421	1.02	0.271	1.1
COC(=O)c1c(CC[C@@H](CO)NC(=O)N[C@H](Cn2cc(C3(O)CCCCC3)nn2)C(C)C)oc(C(C)=O)c1C(=O)OC	1.01	-0.415	0.724	0.169	-0.715	0.002	0.151	0.141	0.748	1.65	-0.471	0.183 (inactive)	0.0282	-0.0878	0.209	0.32	-0.0003	1.14	0.513	1.16
Cc1cc(C)c(C(O)C2C=CC3C(=O)N(c4ccccc4)C(=O)C3N2Nc2ccc(C(C)C)cc2)c(C)c1 (stereo not given)	-0.9	0.437	0.229	2.15	1.37	0.0792	0.664	1.21	1.27	2.85	0.585	0.904 (inactive)	0.331	0.0557	0.712	2.78	0.8	1.29	-0.545	1.18
CN(C)CCCNC(=O)[C@@H]1c2ccccc2C(=O)N(Cc2ccccc2Cl)[C@H]1c1ccc(CO)cc1	0.0979	-1.7	-0.505	-0.139	-0.464	-0.124	-0.114	0.213	0.779	1.74	0.301	0.247 (inactive)	-0.236	-0.0993	0.73	1.17	0.982	0.671	-0.349	-0.284
CO[C@H]1O[C@H](CO)[C@@H](OC(=O)Nc2ccccc2-c2ccccc2)[C@H](OC(=O)Nc2ccc3c(c2)OCO3)[C@H]1OC(=O)Nc1ccc2c(c1)OCO2	1.29	1.54	0.395	0.58	-0.187	-0.0194	0.398	1.19	1.76	1.25	0.902	0.806 (inactive)	0.211	-0.103	0.498	2.8	1.11	1.31	0.454	1.06
COC(=O)[C@@]1(Cc2ccccc2N=[N+]=[N-])N=C(c2ccc(OCCCO)cc2)O[C@H]1c1ccccc1N=[N+]=[N-]	0.193	-3.4	-0.182	0.178	-0.62	0.027	-0.064	1.05	0.435	0.726	-0.908	0.332 (inactive)	0.149	0.0977	0.355	1.44	0.494	0.996	0.456	0.851
O=C1NC(=O)C2C1C=CC(C(O)c1ccco1)N2Nc1ccccn1 (stereo not given)	-0.45	0.314	-0.111	-0.334	-0.0734	-0.2	0.111	-0.295	0.38	0.0104	-0.176	0.0674 (inactive)	-0.133	-0.0567	0.713	0.0264	0.861	0.14	0.146	-0.0501

Source: PubChem BioAssay
